# Measurements published in PubChem BioAssay (EPA / NIEHS).
# Active and inactive are the calls of the source. Rule for the calls: active = hit-call score of the fitted dose curve at least 0.9, where 1 is the maximum; inactive = score below 0.9.
# Read-out: Vascular cell adhesion molecule 1 (VCAM1), VCAM1 (gene 7412)
# Experiment: BSK_hDFCGF_VCAM1: BioMAP Diversity Plus: hDFCGF Assay for Vascular cell adhesion molecule 1 (VCAM1) Biomarker Activity (AID 2283065)
# Settings: primary human foreskin fibroblasts; actives raise or lower the signal
# Experimental: BSK_hDFCGF is a cell-based, multiplexed-readout assay that uses foreskin fibroblast, a human skin primary cell, with measurements taken at 24 hours after chemical dosing in a 96-well plate.BSK_hDFCGF_VCAM1 is an assay component measured in the BSK_hDFCGF assay. It measures VCAM-1 antibody related to regulation of gene expression using ELISA technology.Data from the assay component BSK_hDFCGF_VCAM1 was analyzed into 1 assay endpoint. This assay endpoint, BSK_hDFCGF_VCAM1, was analyzed with bidirectional fitting relative to DMSO as the negative control and baseline of activity. Using a type of binding reporter, gain or loss-of-signal activity can be used to understand changes in the signaling as they relate to the gene VCAM1. Furthermore, this assay endpoint can be referred to as a primary readout, because this assay has produced multiple assay endpoints where this one serves a signaling function. To generalize the intended target to other relatable targets, this assay endpoint is annotated to the cell adhesion molecules intended target family, where the subfamily is Immunoglobulin CAM.
# The levels of cell surface (or secreted, indicated by the prefix "s") biomarker endpoints were measured by ELISA. Overt cytotoxicity to cells in confluent adherent cultures (all systems other than the BT system) was assessed by measuring total protein levels using sulforhodamine B (SRB) staining in parallel cultures at the time of biomarker measurements, indicated as SRB endpoints. For proliferation assays for adherent cell types, individual cell types are cultured at sub-confluence and relative cell numbers quantified by SRB staining at time points optimized for each system (48 h: 3C and CASM3C systems; 72 h: BT and HDF3CGF systems; 96 h: SAg system). SRB was performed by staining cells with 0.1% SRB after fixation with 10% TCA and reading wells at 560 nm.Viability and proliferation of PBMC (T cells) was quantified by Alamar Blue reduction for the SAg and BT systems. For PBMC viability (referred to as PBMC Cytotoxicity within the assay endpoint names), cells were plated (75,000/well in a 96-well plate) and then chemical samples added for 1 h before addition of activators, SEB and TSST-1 (20 ng/mL final concentration each). Cells were incubated for 90 h. Then, Alamar Blue (20 uL/well) (Invitrogen, Cat DAL1100) was added for 6 h, and the plates were read with a fluorescence microplate reader at 546/580 nm (excitation/emission). For PBMC proliferation, cells were plated and activated as above but incubated for only 16 h prior to addition of Alamar Blue. Plates were read after 6 h.
Compound,outcome,AC50
CC(C)Nc1nc(Cl)nc(NC(C)C)n1,inactive,–
CC(C)=CC1C(C(=O)OCc2coc(Cc3ccccc3)c2)C1(C)C (stereo not given),inactive,–
Clc1nc(Cl)nc(Nc2ccccc2Cl)n1,–,36.1 µM (active)
COCC(C)N(C(=O)CCl)c1c(C)csc1C (stereo not given),inactive,–
CC(C)C1(C)N=C(c2ncccc2C(=O)O)NC1=O (stereo not given),inactive,–
COC(=O)N(C(=O)N1CO[C@@]2(C(=O)OC)Cc3cc(Cl)ccc3C2=N1)c1ccc(OC(F)(F)F)cc1,inactive,–
COCC(=O)N(c1c(C)cccc1C)C(C)C(=O)OC (stereo not given),inactive,–
C=C(C)CN(CC)c1c([N+](=O)[O-])cc(C(F)(F)F)cc1[N+](=O)[O-],inactive,–
CCNP(=S)(OC)O/C(C)=C/C(=O)OC(C)C (stereo not given),inactive,–
CCCCOCN(C(=O)CCl)c1c(CC)cccc1CC,–,16.9 µM (active)
Cn1c(-c2ccccc2)cc(-c2ccccc2)[n+]1C,inactive,–
O=C1C2CC=CCC2C(=O)N1SC(Cl)(Cl)Cl (stereo not given),–,5.37 µM (active)
COC(=O)NC(=S)Nc1ccccc1NC(=S)NC(=O)OC,inactive,–
COP(=S)(OC)Oc1ccc([N+](=O)[O-])c(C)c1,–,9.37 µM (active)
Cc1cc(C)nc(Nc2ccccc2)n1,inactive,–
CC1(C)CCC(=Cc2ccc(Cl)cc2)C1(O)Cn1cncn1 (stereo not given),inactive,–
CC(C)N1C(=O)N(c2ccccc2)CSC1=NC(C)(C)C,–,32.1 µM (active)
Cc1ccc(N=CN(C)C=Nc2ccc(C)cc2C)c(C)c1,–,15.8 µM (active)
CC1(C)CON(Cc2ccccc2Cl)C1=O,inactive,–
CC(C)(C)C(=O)C(Oc1ccc(Cl)cc1)n1cncn1 (stereo not given),inactive,–

Compound,outcome,AC50
CCSC(=O)N1CCCCCC1,inactive,–
CC(C)N1C(=O)c2ccccc2NS1(=O)=O,inactive,–
C=CCOC(=O)C(C)(C)OC(=O)c1cc(-n2c(=O)cc(C(F)(F)F)n(C)c2=O)ccc1Cl,inactive,–
CC(C)NC(=O)N1CC(=O)N(c2cc(Cl)cc(Cl)c2)C1=O,inactive,–
CS(=O)(=O)c1ccc(C(=O)C2C(=O)CCCC2=O)c([N+](=O)[O-])c1,inactive,–
CCOc1cc(C(C)(C)C)ccc1C1COC(c2c(F)cccc2F)=N1 (stereo not given),–,15.3 µM (active)
CSC(=O)c1c(C(F)F)nc(C(F)(F)F)c(C(=O)SC)c1CC(C)C,–,13.4 µM (active)
Nc1cnn(-c2ccccc2)c(=O)c1Cl,inactive,–
Cc1cnc(C2=NC(C)(C(C)C)C(=O)N2)c(C(=O)O)c1 (stereo not given),inactive,–
Clc1cccc(C(Cl)(Cl)Cl)n1,inactive,–
COP(=S)(OC)SCn1nnc2ccccc2c1=O,inactive,–
CC1(C)C(C(=O)OC(C#N)c2cccc(Oc3ccccc3)c2)C1(C)C (stereo not given),inactive,–
CCOP(=S)(OCC)Oc1nc(Cl)n(C(C)C)n1,inactive,–
COCc1cnc(C2=NC(C)(C(C)C)C(=O)N2)c(C(=O)O)c1 (stereo not given),inactive,–
N#CN=C1SCCN1Cc1ccc(Cl)nc1,inactive,–
CN/C(=N\[N+](=O)[O-])NCc1cnc(Cl)s1,inactive,–
CC(C)Oc1cccc(NC(=O)c2ccccc2C(F)(F)F)c1,inactive,–
CCOc1nc(C(Cl)(Cl)Cl)ns1,inactive,–
CCOP(=O)(OCC)Oc1nc(Cl)c(Cl)cc1Cl,–,18.4 µM (active)
COc1ccc(-c2ccccc2)cc1NNC(=O)OC(C)C,inactive,–
